# Out of some 200,000 compounds screened, about 560 (0.28%) were called active. A call without a number means that no potency is given here. This excerpt belongs to a sample that is enriched for actives. A number with no mark means an inactive call. Calls follow the shape of the dose curve; as a rule, active = well fitted inhibition curve with a large enough effect; inconclusive = small, poorly fitted or top-dose-only effect; inactive = flat fitted curve, though single readings scatter.
# Molecular target: Luciferin 4-monooxygenase (Photuris pensylvanica) (UniProt Q27757)
# Experiment: Counterscreen for Luciferase (Kinase-Glo TM) Inhibition; also: nearly all actives have a fitted effect of over 60% in size
# Details: ATP luminescence, 8 min; series mostly up to 38.3 µM
# Description: NCGC Assay Overview: NIH Molecular Libraries Screening Centers Network [MLSCN] NIH Chemical Genomics Center [NCGC] MLSCN Grant: None Luciferase (Kinase-Glo, Promega Corporation) was assayed for its ability to generate light using ATP and luciferin as substrates. The ATP concentration in the assay (10 uM) was within the linear range of enzyme activity for the assay conditions used.
# NCGC Assay Protocol Summary: Four uL of substrate mix (final concentration, 50 mM imidazole pH 7.2, 50 mM KCl, 7 mM MgCl2, 10 uM ATP, 0.01% Tween 20, 0.05% BSA) was dispensed into white 1536 well plates. Twenty-three nL of compound was delivered by a pin tool and 2 uL of luciferase detection mix (Kinase-Glo, Promega)) was added. Following 8-minute incubation at ambient temperature, luminescence was measured by a ViewLux (Perkin Elmer) at 5 seconds exposure/plate.
# Potency is read from the fitted curve at half-maximal effect.
SMILES,"activity change, negative = inhibition",Potency
O=C1OCCN1C(=O)[C@H]1[C@H](c2ccccc2)C(c2ccc(F)cc2)=NN1c1ccccc1,inactive,
Cc1ccc(C(=O)CNc2ccc(F)cc2)cc1,inactive,
COc1ccc(-c2nc(-c3ccccc3)oc2Nc2ccc3ccccc3c2)cc1,inactive,
COc1ccc(C(=O)/C=C/Nc2ccccn2)cc1,,11.2 µM (active)
COC/C=C/C1=CC2=CC(=O)C(C)(OC(=O)CCC(=O)OC)C(=O)C2=CO1 (centres undefined),inactive,
Cc1ccc(S(=O)(=O)N2CCC(=O)N([C@H](COCc3ccccc3)Cc3ccccc3)CC2)cc1,inactive,
Cc1ccsc1/C=C1\SC(N2CCOCC2)=NC1=O,,12.6 µM (active)
c1ccc2[nH]c(-c3nc4ccccc4[nH]3)nc2c1,,11.2 µM (active)
S=C(NCCCc1cnc[nH]1)NCCCN(Cc1ccc(Cl)c(Cl)c1)c1ccc(Br)cn1,inactive,
CC(=NCc1ccco1)C1=C(O)c2ccccc2C1=O,inactive,
COC(C)C(C(=O)OCC1=CCN2CC[C@H](O)[C@@H]12)C(C)C (some centres undefined),inactive,
COC(=O)C1=C(C(=O)OC)[C@@H]2N(C)c3ccccc3[C@@]23C[C@@H](C(=O)OC)N(S(=O)(=O)c2ccc(Br)cc2)C3=N1,-4.44% [at 7.66 µM],
Cc1csc(-c2nc3ccccc3n2C)n1,,4.47 µM (active)
Cc1ccc(-c2nc3ccccc3[nH]2)cc1N,,6.31 µM (active)
CC1=C(/C=C/C(C)=C/C=C/C(C)=C/C=C/C=C(C)/C=C/C=C(C)/C=C/C(=O)[C@]2(C)C[C@@H](O)CC2(C)C)C(C)(C)C[C@H](O)C1,-4.32% [at 39.9 µM],
COc1ccccc1CNC(=O)c1ccc(SC)cc1OC,inactive,
O=c1c(O)c(Br)ccc2c(Br)c(O)c(O)c(O)c12,inactive,
C=CC(C1=CC(=O)C=CC1=O)c1ccc(O)cc1 (centres undefined),inactive,
CCc1ccc(/C=C2\SC(N3CCOCC3)=NC2=O)cc1,inactive,
OC[C@H]1O[C@@H](n2cnc3c(NC4CCCC4)ncnc32)[C@H](O)[C@H]1O,inactive,
O=C(Nc1nnc(C2CC2)s1)c1ccccn1,,10 µM (active)
COc1ccc(C2=Nc3cc(C)ccc3OC2)cc1,,8.91 µM (active)
Brc1ccc2nc(N3CCCC3)sc2c1,inactive,
CCN(CC)c1ccc(C(=O)N/N=C/c2ccc(N3CCOCC3)cc2)cc1,inactive,

SMILES,"activity change, negative = inhibition",Potency
CC(=C/c1ccccc1)/C=N/NC(=O)c1cc(C)oc1C,inactive,
C=C1c2cccc(OC)c2O[C@H](C(=O)OCC)[C@@H]1CCCCCC,inactive,
COc1ccc(-c2c(C)cc3oc(=O)cc(-c4ccccc4)c3c2C)cc1F,-1.32% [at 39.9 µM],
COC(=O)c1ccc(NCC(=O)N2CCCCCC2)cc1,inactive,
COc1ccccc1N=Cc1c(O)c2ccccc2oc1=O,,14.1 µM (active)
Cn1c(=O)n(C)c2cc(C(=O)Nc3ccc4c(c3)OCO4)ccc21,inactive,
O=C(OCc1ccc([N+](=O)[O-])cc1)c1ccccn1,inactive,
COc1cc(SC)ccc1C(=O)Nc1cc(C)ccn1,inactive,
CC(=O)/C(C)=N/O,inactive,
COc1ccc(Br)cc1C(=O)NC(=S)Nc1cc(-c2nc3ccccc3[nH]2)ccc1C,inactive,
CC1(OC(=O)C2CCCC2)C(=O)C=C2C=C(c3ccc(C#N)cc3)OC=C2C1=O (centres undefined),inactive,
COc1cccc(/C=N/Nc2cc(C)nc(-c3ccccc3O)n2)c1O,inactive,
OC[C@H]1O[C@@H](n2cnc3c(N[C@H]4CC5CCC4C5)ncnc32)[C@H](O)[C@@H]1O (some centres undefined),inactive,
CC1(OC(=O)CCc2ccccc2)C(=O)C=C2C=C(c3ccc(C#N)cc3)N(CCc3ccccn3)C=C2C1=O (centres undefined),-6.83% [at 7.66 µM],
COc1ccc(-c2csc(Nc3ccccn3)n2)cc1,inactive,
COC(=O)C1(C(C)=O)CC2=CC[C@H]3C(=O)N(c4ccccc4)C(=O)[C@H]3[C@@H]2Cc2ccccc2[C@@H]1C[N+](=O)[O-] (some centres undefined),inactive,
CCOc1cc(NC(=O)c2ccccn2)c(OCC)cc1NC(=O)c1ccc(OC)cc1,inactive,
Cn1c(-c2ccco2)nc2cc3ccccc3cc21,,12.6 µM (active)
CCN1C(=O)N[C@@H](CCc2ccccc2)C(C(=O)OC)=C1C,0.314% [at 7.66 µM],
CCCCC[C@H](O)/C=C/[C@@H]1[C@@H](CC(=O)CCC(=O)O)[C@@H](O)C[C@H]1O,inactive,
O=C1OCCN1C(=O)[C@H]1[C@H](c2ccc(Cl)cc2)C(c2cccc(Cl)c2)=NN1c1ccc(Br)cc1,inactive,
O=C1CCC[C@@H]2CC(N3CCCCC3)C[C@@H]3CCN1[C@H]23 (some centres undefined),inactive,
C/C=C1\C2C=C(C)CC1(N)c1ccc(=O)[nH]c1C2 (centres undefined),inactive,
Cc1ccsc1C(=O)OCC(=O)c1cc(C)n(CC2CCCO2)c1C (centres undefined),,12.6 µM (active)

SMILES,"activity change, negative = inhibition",Potency
CCCCCCCC1=Cc2ccc(F)cc2C(C(C(=O)OC)C(=O)OC)N1C(=O)OC (centres undefined),inactive,
CCn1c(/C=N/NC(=O)c2ccc(OC)cc2)nc2ccccc21,inactive,
CCc1ccc(-c2cc(C(=O)NCc3ccco3)c3ccccc3n2)s1,inactive,
N/C(=N\OC(=O)Cc1ccc([N+](=O)[O-])cc1)c1ccccn1,inactive,
CCOC(=O)C1=C(C)c2ccccc2OC1C(=O)OCC (centres undefined),inactive,
C=CCOC(=O)NC(c1ccc(F)c(F)c1)C(C(=O)COC)C(=O)OC (centres undefined),inactive,
COc1ccc(/C=N/NC(=O)c2ccccc2)cc1OS(=O)(=O)c1ccccc1,inactive,
COC(=O)CCCC1=CC2=CC(=O)C(C)(OC(=O)c3cccs3)C(=O)C2=CN1c1cccc(C#N)c1 (centres undefined),0.0108% [at 7.66 µM],
Cc1cc2oc(=O)cc(-c3ccccc3)c2c(C)c1-c1ccc(OC(F)(F)F)cc1,inactive,
COC1(C2=NCCN2)COc2ccccc2O1 (centres undefined),inactive,
COc1ccc(-c2noc(-c3ccc(C)cc3)n2)cc1,inactive,
Brc1ccc(C2=NCCC(c3ccccc3)O2)cc1 (centres undefined),inactive,
C=CCn1c(C)cc(C2=NNC(=NCC)SC2)c1C,,7.94 µM (active)
COc1ccccc1C(=O)NNC(=O)c1ccc(NC(=O)c2ccccc2)cc1,inactive,
Cc1cc2oc(=O)cc(-c3ccccc3)c2c(C)c1/C=C/c1ccc(F)cc1,inactive,
C=CCN1c2ccccc2[C@]23C[C@@H](C(=O)OC)N(S(=O)(=O)c4ccc([N+](=O)[O-])cc4)C2=NC(C(=O)OC)=C(C(=O)OC)[C@H]13,-1.89% [at 7.66 µM],
C=CC1(C)CC(=O)C2(O)C(C)(O1)C(OC(C)=O)C(O)C1C(C)(C)CCC(O)C12C (centres undefined),inactive,
Cc1ccc(N2CCN(C3=NC(=O)/C(=C\c4cccs4)S3)CC2)cc1,inactive,
COc1cc(/C=N/NC(=O)c2ccccc2)ccc1OS(=O)(=O)c1ccccc1,inactive,
Cc1cc(C(=O)N/N=C/c2ccc(N3CCOCC3)cc2)c(C)o1,,11.2 µM (active)
CCOC(=O)C1=C(C)c2ccccc2OC1(C)C(=O)OCC (centres undefined),-1.26% [at 39.9 µM],
COC(=O)C(C(=O)OC)C1c2ccccc2C=C(C2CC2)N1C(=O)OC (centres undefined),inactive,
COc1cc(OC)c2c(-c3cccc(-c4cccc(N)c4)c3)cc(=O)oc2c1,inactive,
CCOC(=O)C1C/C(=C\C(C)=O)c2cccc(C(F)(F)F)c2O1 (centres undefined),inactive,

SMILES,"activity change, negative = inhibition",Potency
COc1ccccc1C(=O)Nc1ccc(NC(=O)c2ccco2)c(C)c1,,10 µM (active)
COc1cccc(C(=O)Nc2ccc(N3CCCC3)cc2)c1,,4.47 µM (active)
COc1cccc(-c2cc(=O)c3cc(NC(=O)c4ccc(C)cc4)ccc3[nH]2)c1,-2.75% [at 39.9 µM],
COC(=O)N1C(/C=C/C=C/c2ccc(OC)cc2)=Cc2ccccc2C1CC(C)=O (centres undefined),-3.85% [at 7.66 µM],
Cc1ccc(CC2(O)CCN(CCOc3ccc(O)cc3)CC2)cc1,inactive,
C=CCN1C=C2C(=O)C(C)(OC(=O)CCc3ccccc3)C(=O)C=C2C=C1c1ccc(C#N)cc1 (centres undefined),-4.17% [at 7.66 µM],
COc1ccc(-c2c(C)cc3oc(=O)cc(-c4ccccc4)c3c2C)cc1C=O,inactive,
C/C=C(\C)C(=O)OC1C(OC(=O)C2(C)OC2C)c2cc3ccc(=O)oc3cc2OC1(C)C (centres undefined),inactive,
CC[C@H](C)[C@@H](NC(=O)O[C@@H]1C(=O)c2cc(OC)ccc2O[C@H]1c1cccc(OC)c1)C(=O)OC,inactive,
C[C@H]1Cc2c(COc3ccccc3)nc3c(c2CO1)CN(C(=O)Nc1cccc(C#N)c1)CC3,-0.91% [at 7.66 µM],
Cc1ccc(-c2nc3ccccc3[nH]2)cc1NC(=O)c1sc2ccccc2c1Cl,inactive,
CCCCCCCC/C=C\CCCCCCCC(=O)NCC(=O)O,inactive,
COc1cc(NC(=O)c2ccc3c(c2)OCO3)ccc1NC(=O)c1cccs1,inactive,
COc1cccc(/C=N/NC(=O)c2[nH]nc3c2CCc2ccccc2-3)c1O,inactive,
COc1ccc(C(=O)Nc2ccccc2C(=O)N/N=C/c2ccccc2OC)cc1,,6.31 µM (active)
C=CCSc1nc2ccccc2[nH]1,inactive,
OCCNc1nc2ccccc2[nH]1,inactive,
COc1ccc2nc(Nc3nc4cc5c(cc4s3)OCCO5)sc2c1,inactive,
CC(Nc1oc(-c2ccccc2)nc1-c1ccccc1)c1ccccc1 (centres undefined),inactive,
CC1(OC(=O)c2ccc(Cl)nc2)C(=O)Cc2cc(-c3ccsc3)ncc2C1=O (centres undefined),-0.318% [at 7.66 µM],
COc1ccc(C2=NOC3(CC(=O)N(c4ccc(C)cc4)C3=O)C2)cc1 (centres undefined),inactive,
CC1=C(C/C=C(\C)CCCC(C)CCCC(C)CCCC(C)C)C(=O)c2ccccc2C1=O (centres undefined),1.77% [at 39.9 µM],

# Reference: PubChem BioAssay AID1379 (National Center for Advancing Translational Sciences (NCATS), 2008)
